The values that follow come from PubChem BioAssay.

Experiment [1] in a line: compound effects on lung adenocarcinoma cell viability – A549, calcein-AM fluorescence, 48 h, basal, profiling panel (AID 1162). Note: test concentration not given here. Particulars: higher = more signal.
Experiment [2] is described as follows: compound effects on differentiated 3T3-L1 adipocyte viability – cell-based, 3T3-L1 adipocytes, calcein-AM fluorescence, 48 h, basal, profiling panel (AID 1163). Note: test concentration not given here. The note with it: 3T3-L1 adipocytes viability, higher = more signal.
Experiment [3] can be described thus: compound effects on hepatocellular carcinoma cell viability – HepG2, calcein-AM fluorescence, 48 h, basal, profiling panel (AID 1164). Note: test concentration not given here. The note with it: higher = more signal.
The nature of experiment [4]: compound effects on multiple myeloma cell viability – MM1S, calcein-AM fluorescence, 48 h, basal, profiling panel (AID 1165).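 Note: viability of MM1S multiple myeloma cells under basal unstimulated conditions; test concentration not given here.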 Particulars: higher = more signal.
A short description of experiment [5]: calcein-AM signal in unstimulated myeloma cells – cell-based, calcein-AM fluorescence, 48 h, PK04 Diversity Set, profiling panel (AID 1166).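 Note: cells grown under basal conditions without added stimulus; test concentration not given here.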 The note with it: RPMI8226 myeloma viability, higher = more signal.
Experiment [6] can be described thus: JC-1 mitochondrial signal, unstimulated HepG2 cells – cell-based, JC-1 fluorescence, 24 h, 100 nL compound, profiling panel (AID 1167). Note: test concentration not given here. The note with it: HepG2 mitochondrial potential, higher = more signal.
Experiment [7] can be described thus: JC-1 mitochondrial signal, unstimulated adipocytes – cell-based, JC-1 fluorescence, 3T3-L1 adipocytes, 24 h, 100 nL compound, profiling panel (AID 1168). Note: test concentration not given here. The note with it: JC-1 mitochondrial fluorescence, higher = more signal, called active from +8 up or from −8 down.
The nature of experiment [8]: JC-1 mitochondrial signal, unstimulated myeloma cells – cell-based, JC-1 fluorescence, RPMI8226, 24 h, 100 nL compound, profiling panel (AID 1169). Note: test concentration not given here. The note with it: JC-1 mitochondrial potential fluorescence, higher = more signal.
Experiment [9] is described as follows: JC-1 mitochondrial signal, unstimulated MM1S myeloma – cell-based, JC-1 fluorescence, 24 h, 100 nL compound, profiling panel (AID 1170). Note: test concentration not given here. The note with it: MM1S mitochondrial potential, higher = more signal.
Experiment [10] is described as follows: resazurin metabolic signal in A549 cells – cell-based, resazurin fluorescence, 24 h, PK04 Diversity Set, profiling panel (AID 1171). Note: test concentration not given here. Particulars: A549 viability, higher = more signal, called active from +8 up or from −8 down. On the technique in general: Resazurin is reduced to fluorescent resorufin, in cell work by metabolically active cells.
A short description of experiment [11]: resazurin metabolic signal in HepG2 cells – cell-based, resazurin fluorescence, 24 h, PK04 Diversity Set, profiling panel (AID 1172). Note: test concentration not given here. Particulars: HepG2 viability, higher = more signal.
The nature of experiment [12]: budding yeast growth changes without added modifier – OD600, strain BY4716, 24 h, basal condition, primary screen (AID 1173). Particulars: S. cerevisiae BY4716 growth, OD600, 24 h; higher = more signal, called active from +8 up or from −8 down.
Experiment [13] can be described thus: viability profiling in MM1S myeloma cells – cell-based, resazurin fluorescence, basal, 24 h, PK04 Diversity Set, profiling panel (AID 1174). Note: test concentration not given here. Particulars: higher = more signal, called active from +8 up or from −8 down.
Experiment [14] has as its target Dihydroorotate dehydrogenase (quinone), mitochondrial (Plasmodium falciparum (isolate 3D7)) (UniProt Q08210). Nature of the experiment: inhibition of P. falciparum DHODH – biochemical, C-terminal His tag, absorbance 600 nm, primary screen (AID 1175).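 Note: recombinant parasite enzyme with a five histidine tag at its C terminus; test concentration not given here.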 The note with it: PfDHODH enzyme, DCIP absorbance 600 nm; higher = more signal, called active from +8 up or from −8 down.

A short description of experiment [15]: inhibition of PAO1 biofilm formation – strain PAO1, LB-PBS medium, absorbance 600 nm, primary screen (AID 1176). Note: test concentration not given here. The note with it: P. aeruginosa PAO1 growth/biofilm, A600, 12 h; higher = more signal.
Experiment [16] can be described thus: growth modulation of vineyard yeast isolate – strain RM11-1a, OD600, basal, 24 h, primary screen (AID 1177).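 Note: cultures grown under basal conditions with no added stressor; test concentration not given here.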 Particulars: S. cerevisiae RM11-1a growth, OD600, 24 h; higher = more signal, called active from +8 up or from −8 down.
Experiment [17] is described as follows: growth of efflux-deficient E. coli DRC39 – strain DRC39, OD650, 24 h, E. coli filamentation inducers, primary screen (AID 1178).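 Note: growth measured as culture turbidity by optical density at 650 nm; test concentration not given here.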 Particulars: E. coli DRC39 acrAB, higher = more signal, called active from +8 up or from −8 down.
Experiment [18] in a line: growth of efflux-deficient E. coli DRC39 – strain DRC39, OD650, 48 h, E. coli filamentation inducers, primary screen (AID 1179).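 Note: screen aims at cell division blockers that make cells filament.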 The note with it: E. coli DRC39 delta-acrAB growth, higher = more signal, called active from +8 up or from −8 down.
Experiment [19] can be described thus: viability profiling in RPMI8226 myeloma cells – cell-based, resazurin fluorescence, basal, 24 h, PK04 Diversity Set, profiling panel (AID 1180).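 Note: RPMI8826 multiple myeloma cell line at 5000 cells per well; test concentration not given here.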 Particulars: higher = more signal.
For experiment [20], the target named is E3 ubiquitin-protein ligase XIAP (Homo sapiens) (UniProt P98170). Nature of the experiment: small molecules binding XIAP protein – biophysical, small-molecule microarray, fluorescence 635 nm, primary screen (AID 1181).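 Note: score merges 667 nm emission and signal to noise over triplicate slides.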 Particulars: higher = more signal.
Sequence of E3 ubiquitin-protein ligase XIAP (Homo sapiens) (P98170 whole entry, looked up): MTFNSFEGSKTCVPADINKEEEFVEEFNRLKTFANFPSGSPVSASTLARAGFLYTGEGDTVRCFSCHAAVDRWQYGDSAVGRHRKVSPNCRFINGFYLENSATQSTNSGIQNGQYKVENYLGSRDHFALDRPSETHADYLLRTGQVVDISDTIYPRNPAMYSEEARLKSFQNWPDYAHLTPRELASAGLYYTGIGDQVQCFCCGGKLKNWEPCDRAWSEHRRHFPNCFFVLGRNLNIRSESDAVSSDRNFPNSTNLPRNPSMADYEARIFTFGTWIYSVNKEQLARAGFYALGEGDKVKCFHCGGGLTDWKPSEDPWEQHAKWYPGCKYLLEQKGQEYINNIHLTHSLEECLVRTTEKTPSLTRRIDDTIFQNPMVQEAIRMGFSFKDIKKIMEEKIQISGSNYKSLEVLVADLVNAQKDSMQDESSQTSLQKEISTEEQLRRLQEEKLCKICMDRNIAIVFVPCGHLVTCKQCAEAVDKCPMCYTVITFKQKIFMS

Active and inactive are the calls of the source. Unless noted, the rule behind the calls is not given here.

Sequence of Dihydroorotate dehydrogenase (quinone), mitochondrial (Plasmodium falciparum (isolate 3D7)) (Q08210 whole entry, looked up): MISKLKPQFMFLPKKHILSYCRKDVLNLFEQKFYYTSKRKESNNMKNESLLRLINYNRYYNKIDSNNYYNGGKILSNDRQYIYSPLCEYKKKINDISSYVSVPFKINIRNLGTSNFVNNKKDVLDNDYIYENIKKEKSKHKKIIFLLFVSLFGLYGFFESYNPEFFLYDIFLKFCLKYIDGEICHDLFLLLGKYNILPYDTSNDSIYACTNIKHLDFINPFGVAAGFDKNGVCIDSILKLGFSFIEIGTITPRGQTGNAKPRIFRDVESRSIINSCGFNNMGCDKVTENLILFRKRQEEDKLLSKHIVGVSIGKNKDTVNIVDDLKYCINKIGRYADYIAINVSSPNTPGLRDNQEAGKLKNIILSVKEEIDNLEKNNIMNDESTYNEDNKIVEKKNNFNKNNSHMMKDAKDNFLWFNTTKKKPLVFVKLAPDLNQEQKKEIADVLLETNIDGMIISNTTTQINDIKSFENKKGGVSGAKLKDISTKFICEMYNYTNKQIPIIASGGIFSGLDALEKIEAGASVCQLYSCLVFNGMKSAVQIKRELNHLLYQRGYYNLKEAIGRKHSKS

For `COc1ccc(O[C@H]2C=C[C@@H](C#Cc3ccccc3)O[C@@H]2CO)cc1`, the z-score in experiment [1] is -0.167; in [2] it was 0.956; in [3], -1.03; in [4], -3.57; in experiment [5], -3.67; in experiment [6] it was -1.19. In addition, the z-score in experiment [7] was -0.252 (inactive); in experiment [8], -0.891; in [9], -1.46; in experiment [10] it was 0.447 (inactive); in experiment [11] it was 0.124; in experiment [12], -10.4 (active). For the same molecule, the z-score in [13] is -1.24 (inactive); in experiment [15], 0.0372 (inactive); in [16], -0.76 (inactive); in [17], 0.633 (inactive); in [18], 0.14 (inactive); in experiment [19], -0.021. Moreover, the composite z-score in experiment [14] was -0.759 (inactive); in [20], -0.0412.
Regarding `CC(=O)OC[C@H]1O[C@H](CCON=C(C)CCN2CCCc3nc(C)c(C)cc32)C=C[C@@H]1OC(C)=O`, the z-score in experiment [1] is 0.235; in experiment [2] it was -0.9; in experiment [3] it was -0.667; in [4] it was -1.85; in experiment [5], -1.27; in experiment [6], -0.689. The z-score in experiment [7] is -0.805 (inactive); in experiment [8], 1.03; in [9], -0.033; in experiment [10], -0.221 (inactive); in experiment [11], 0.0171; in experiment [12], 1.34 (inactive). Besides, the z-score was -0.102 (inactive) in experiment [13]; 0.511 (inactive) in experiment [15]; 1.3 (inactive) in experiment [16]; 0.565 (inactive) in experiment [17]; 0.16 (inactive) in [18]; -0.0643 in [19]. Further, the composite z-score in experiment [14] is 0.245 (inactive); in experiment [20] it was -0.0878.
On to `CCOC(=O)[C@H](Cc1ccccc1)NC(=O)CCC1CC(OC(=O)NCc2ccc3c(c2)OCO3)CC2(CCCC(COC(=O)NCCOc3ccccc3)O2)O1` (stereo not given in full), for which the z-score is -0.794 in [1]; -0.317 in experiment [2]; 0.184 in experiment [3]; 0.322 in experiment [4]; 0.0039 in experiment [5]; 2.45 in [6]. Further, the z-score was 0.808 (inactive) in experiment [7]; -0.0508 in experiment [8]; -1.17 in experiment [9]; 0.198 (inactive) in experiment [10]; 0.425 in experiment [11]; -1.24 (inactive) in experiment [12]. In addition, the z-score in [13] was 0.975 (inactive); in experiment [15], -0.102 (inactive); in experiment [16], 0.0995 (inactive); in experiment [17], 0.662 (inactive); in experiment [18], 0.181 (inactive); in [19] it was 0.579. Further, the values for the composite z-score in [14] and in experiment [20] were -1.76 (inactive) and -0.0832, respectively.
`CCOC(=O)[C@H](CC(C)C)NC(=O)CCC1CC(OC(=O)NCc2ccc3c(c2)OCO3)CC2(CCCC(COC(=O)NCCOC)O2)O1` (stereo not given in full): the z-score in experiment [1] is 0.0414; in experiment [2], -0.453; in experiment [3] it was -0.0998; in [4], -0.418; in experiment [5], 0.457; in [6], 0.11. Besides, the z-score in experiment [7] is 0.65 (inactive); in experiment [8] it was 0.413; in experiment [9], -0.359; in experiment [10] it was 0.689 (inactive); in experiment [11], 1.22; in experiment [12], -0.383 (inactive). Moreover, the z-score in experiment [13] was 0.982 (inactive); in [15] it was -0.516 (inactive); in [16] it was 0.418 (inactive); in experiment [17], 0.214 (inactive); in experiment [18] it was -1.31 (inactive); in [19], 0.912. In addition, the composite z-score in [14] was -0.617 (inactive); in experiment [20], -0.0784.
With `CO[C@@H]1[C@H](O)CO[C@H]1C=Cc1ccccc1`, the z-score in experiment [1] was 0.998; in experiment [2], 1.12; in [3], -0.0866; in experiment [4], 0.018; in experiment [5] it was -0.664; in experiment [6] it was 0.161. The z-score in [7] is -0.267 (inactive); in [8], 0.337; in [9], 0.859; in experiment [10], -0.587 (inactive); in [11], -1.01; in [12], -1.05 (inactive). Also, the z-score in [13] is 0.841 (inactive); in experiment [15] it was -0.859 (inactive); in [16] it was -0.113 (inactive); in experiment [17] it was -0.442 (inactive); in experiment [18], 0.207 (inactive); in [19], 0.941. Also, the composite z-score in experiment [14] is 0.295 (inactive); in experiment [20] it was -0.123.
For `CCN1C(=O)[C@H]2[C@H]3[C@H](O)[C@H](O)CC(=NNC(=O)OCc4ccccc4)[C@H]3CC[C@H]2C1=O`, the z-score was -0.365 in experiment [1]; 0.888 in [2]; -0.0764 in [3]; -1.59 in experiment [4]; 0.507 in experiment [5]; -0.559 in experiment [6]. Also, the z-score in experiment [7] is -0.978 (inactive); in [8], 0.083; in experiment [9], 0.409; in experiment [10], -0.218 (inactive); in [11], -0.0019; in [12], -0.277 (inactive). In addition, the z-score in [13] is -0.193 (inactive); in [15], 0.814 (inactive); in experiment [16] it was -0.727 (inactive); in experiment [17] it was -0.47 (inactive); in experiment [18], -1.79 (inactive); in experiment [19], -0.163. Moreover, the composite z-score was -0.052 (inactive) in [14] and -0.102 in [20].
For `CC(C)C(=O)N[C@H]1CCCN1C(=O)C=Cc1ccccc1`, the z-score in [1] is -0.0724; in experiment [2], -0.578; in experiment [3], 0.176; in experiment [4], -0.903; in experiment [5], -0.1; in [6], -0.541. Further, the z-score is -0.288 (inactive) in experiment [7]; 0.6 in experiment [8]; -0.0562 in experiment [9]; 0.182 (inactive) in experiment [10]; -0.274 in experiment [11]; 0.881 (inactive) in [12]. For the same molecule, the z-score in experiment [13] is -0.46 (inactive); in [15], 0.897 (inactive); in experiment [16], 1.18 (inactive); in experiment [17], -0.0435 (inactive); in [18] it was -0.898 (inactive); in [19] it was -1.03. Moreover, the composite z-score was 0.581 (inactive) in experiment [14] and -0.0476 in experiment [20].
`COC(=O)[C@H](C)NC(=O)CCC1CC(OC(=O)NCc2ccc3c(c2)OCO3)CC2(CCCC(COC(=O)NCCCN3CCCC3=O)O2)O1` (stereo not given in full): the z-score in experiment [1] is -0.516; in experiment [2], -0.232; in experiment [3], -1.09; in experiment [4], -0.375; in experiment [5], -0.322; in [6], -0.815. The z-score was -0.019 (inactive) in [7]; -0.838 in experiment [8]; 0.224 in experiment [9]; 0.468 (inactive) in experiment [10]; 0.161 in experiment [11]; 0.58 (inactive) in experiment [12]. Besides, the z-score was -0.0358 (inactive) in [13]; 0.226 (inactive) in [15]; 1.04 (inactive) in experiment [16]; 0.7 (inactive) in experiment [17]; -0.028 (inactive) in experiment [18]; 0.0805 in [19]. Further, the composite z-score is 0.184 (inactive) in experiment [14] and -0.245 in [20].
Take `CO[C@H]1C[C@@H]2C[C@H](O)CC(CC(=O)O[C@@H](C=CCC(C)C)C[C@@H]3CC[C@H](C)[C@@H](C1)O3)O2`: the z-score was 0.366 in experiment [1]; 0.128 in [2]; 0.341 in [3]; 0.283 in experiment [4]; 0.624 in [5]; -0.427 in experiment [6]. The z-score in [7] was -0.975 (inactive); in experiment [8], 0.392; in experiment [9], -0.49; in experiment [10] it was -0.0031 (inactive); in experiment [11], -0.37; in experiment [12] it was -1.47 (inactive). Besides, the z-score is -0.0942 (inactive) in experiment [13]; -0.139 (inactive) in experiment [15]; -1.65 (inactive) in [16]; -0.033 (inactive) in experiment [17]; -0.394 (inactive) in [18]; -0.384 in experiment [19]. For the same molecule, the figures for the composite z-score in experiment [14] and in [20] were -0.928 (inactive) and 0.0256, respectively.
